Results as given in PubChem BioAssay AID743293 (Broad Institute, 2014).
Results with a measured potency or affinity are listed apart. The source made the active and inactive calls.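 The calls were made as follows: active = compounds lowering fluorescence with a fitted half-maximal concentration at or below a set limit tied to top dose; inconclusive = flat curve with 30 to 70% inhibition, or poor fit; inactive = the rest.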

Target: Caspase-9 (Homo sapiens) (UniProt P55211)
Experiment: caspase-9 enzyme inhibition, dose response, selectivity assay for caspase-6 inhibitor project, biochemical, fluorescence, plate reader, cherry-picked samples (AID 743293)
Conditions: purified caspase-9, Z-LEHD-R110 cleavage fluorescence; series mostly up to 35 µM

Caspase-9 (Homo sapiens), sequence (P55211 whole entry, looked up): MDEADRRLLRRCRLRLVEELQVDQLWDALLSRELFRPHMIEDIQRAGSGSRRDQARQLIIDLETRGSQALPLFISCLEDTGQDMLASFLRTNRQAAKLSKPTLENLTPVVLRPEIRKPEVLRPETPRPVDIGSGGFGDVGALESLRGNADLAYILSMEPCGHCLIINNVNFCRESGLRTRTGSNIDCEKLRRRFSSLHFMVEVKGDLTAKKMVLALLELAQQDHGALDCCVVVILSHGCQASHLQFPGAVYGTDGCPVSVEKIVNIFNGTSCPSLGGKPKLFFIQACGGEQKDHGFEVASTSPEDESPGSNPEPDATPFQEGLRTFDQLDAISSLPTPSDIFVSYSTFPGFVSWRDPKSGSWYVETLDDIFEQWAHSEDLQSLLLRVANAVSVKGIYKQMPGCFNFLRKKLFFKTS

outcome, inactive:
C/C(CC(=O)N1CCCC1)=N\NC(=O)c1cc2ccccc2cc1O, COc1cc(NCCCCC(C)N)c2nccc(C)c2c1 (stereo not given), O=C(O)Cc1ccc(-n2cccc2)cc1, O=P(c1ccccc1)(c1ccccc1)c1cc(S(=O)(=O)O)ccc1O, Cc1ccc(S(=O)(=O)Nc2csc(C)c2C(=O)O)cc1, Cn1cnnc1SCC(=O)Nc1ncc([N+](=O)[O-])s1, COc1ccc(NC(=O)CN(C)C(=O)c2cccc(-n3cccc3)c2)cc1, Cc1c(CCC(=O)O)c(=O)oc2c(C)c(OCc3ccccc3Cl)ccc12, O=C(O)CC(CCc1ccccc1)OC1OC(CO)C(O)C(O)C1O (stereo not given), O=S(=O)(O)c1cc(O)c2cc(Nc3ccccc3)ccc2c1, Cc1ccc(C)c(NC(=O)CN(C)C(=O)c2cccc(-n3cccc3)c2)c1, CCCN(C(=O)c1cccc(-n2cccc2)c1)c1c(N)n(Cc2ccccc2)c(=O)[nH]c1=O, CC(C)(C)c1ccc(NC(=O)COC(=O)c2ccc([N+](=O)[O-])s2)cc1, COc1ccc(NS(=O)(=O)c2ccc3c(c2)[C@H]2C=CC[C@H]2[C@@H](c2ccc(C(=O)O)cc2)N3)cc1, Nc1cc2c(cc1Br)[nH]c(=O)c1ccccc12, Cc1cc(C=O)c(C)n1-c1cc(C(=O)O)cc(C(=O)O)c1, CCCCN(C(=O)c1cccc(-n2cccc2)c1)c1c(N)n(CCC)c(=O)[nH]c1=O, O=c1oc(-c2ccccc2)nc2sc3c(c12)CCC3, CO[C@H]1CN(C)C(=O)c2cc(NC(C)=O)ccc2OC[C@@H](C)N(C(=O)CC2CC2)C[C@H]1C, Cc1cc(C=O)c(C)n1-c1ccc(Cl)c(C(=O)O)c1, Cc1cccc(NC(=O)CNC(=O)c2cccc(-n3cccc3)c2)c1C, O=C1CN(C(=O)COC(=O)c2ccc([N+](=O)[O-])s2)c2ccccc2N1, COc1ccc([N+](=O)[O-])cc1NC(=O)CCS(=O)(=O)c1ccc(Br)cc1, O=c1c(CO)cc(CO)cc(CO)c1O, CCCCNC(=O)c1nc(C2CCNCC2)oc1-c1cccc(C(F)(F)F)c1, O=C(O)C1Nc2c(Cl)cc(Cl)c(Cl)c2C2C=CCC12 (stereo not given), Nc1ccc(Nc2ccccc2)c(S(=O)(=O)O)c1, Cc1ccc(S(=O)c2ccc([N+](=O)[O-])c3nonc23)cc1 (stereo not given), O=c1oc2ccccc2c2oc3cc(O)c(O)cc3c12, CCOC(=O)c1sc2nc(OCCN3CCOCC3)cc(C)c2c1N
